This is an account of results in publication PMC7862700, “An all-to-all approach to the identification of sequence-specific readers for epigenetic DNA modifications on cytosine”.

What all share (test): DAPPL (digital affinity profiling via proximity ligation, sequencing); 10 mM Tris-HCl pH 7.5, 50 mM NaCl, 1 mM DTT, 4% glycerol, room temperature, 30 min; GST-TFs on glutathione beads, 16-mer random dsDNA library, 0.1% formaldehyde crosslink after washing; high values mean tight binding
The target of assay [1] is T1, FEV (Homo sapiens, UniProt Q99581 1-238).
T1 sequence: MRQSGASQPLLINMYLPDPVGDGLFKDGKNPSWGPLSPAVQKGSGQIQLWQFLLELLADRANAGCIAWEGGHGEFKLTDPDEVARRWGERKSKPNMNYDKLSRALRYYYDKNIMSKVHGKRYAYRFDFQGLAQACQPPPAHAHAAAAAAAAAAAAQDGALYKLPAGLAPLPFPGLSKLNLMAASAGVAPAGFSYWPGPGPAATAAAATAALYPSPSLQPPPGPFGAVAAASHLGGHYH
Conditions: protein: recombinant; tags: N-terminal GST; dsDNA, one strand shown. A digest of the protocol:
(§1)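 Human transcription factors fused to GST were expressed in yeast, captured on glutathione beads, given DNA barcodes and pooled with a GST-only negative control. Pools were incubated with 200 nmole of a 16-mer random double-stranded DNA library in Tris/NaCl/DTT/glycerol buffer at room temperature for 30 min. They were then washed, crosslinked with 0.1% formaldehyde, proximity-ligated (BsaI/T4 ligase, 1 h, 37 °C), PCR-amplified and sequenced on an Illumina NextSeq500. Binding signal is each 6-mer's read frequency for a factor divided by its frequency for the GST control.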

In assay [2] the target is ETV5 (Homo sapiens, UniProt P41161 1-510). To be noted: protein: recombinant; tags: N-terminal GST; dsDNA, one strand shown. A digest of the protocol: as §1
Assay [3] has as its target HSF1 (Homo sapiens, UniProt Q00613 1-529). To be noted: protein: recombinant; tags: N-terminal GST; chain copies: 3; dsDNA, one strand shown. A digest of the protocol:
as §1

The target in assay [4] is T2, SPIC (Homo sapiens, UniProt Q8N5J4 1-248).
T2 sequence: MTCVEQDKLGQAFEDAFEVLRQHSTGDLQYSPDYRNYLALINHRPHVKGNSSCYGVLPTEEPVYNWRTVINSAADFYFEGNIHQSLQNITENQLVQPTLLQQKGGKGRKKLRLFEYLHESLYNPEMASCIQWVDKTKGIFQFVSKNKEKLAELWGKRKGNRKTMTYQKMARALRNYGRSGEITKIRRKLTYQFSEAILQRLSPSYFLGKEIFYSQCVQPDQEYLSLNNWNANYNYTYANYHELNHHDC
Conditions: protein: recombinant; tags: N-terminal GST; dsDNA, one strand shown. A digest of the protocol:
as §1

Assay [5] has as its target ELF4 (Homo sapiens, UniProt Q99607 1-663). To be noted: protein: recombinant; tags: N-terminal GST; dsDNA, one strand shown. The procedure, abridged: as §1
Assay [6] deals with T3, ELK4 (Homo sapiens, UniProt P28324-2 1-405).
T3 sequence: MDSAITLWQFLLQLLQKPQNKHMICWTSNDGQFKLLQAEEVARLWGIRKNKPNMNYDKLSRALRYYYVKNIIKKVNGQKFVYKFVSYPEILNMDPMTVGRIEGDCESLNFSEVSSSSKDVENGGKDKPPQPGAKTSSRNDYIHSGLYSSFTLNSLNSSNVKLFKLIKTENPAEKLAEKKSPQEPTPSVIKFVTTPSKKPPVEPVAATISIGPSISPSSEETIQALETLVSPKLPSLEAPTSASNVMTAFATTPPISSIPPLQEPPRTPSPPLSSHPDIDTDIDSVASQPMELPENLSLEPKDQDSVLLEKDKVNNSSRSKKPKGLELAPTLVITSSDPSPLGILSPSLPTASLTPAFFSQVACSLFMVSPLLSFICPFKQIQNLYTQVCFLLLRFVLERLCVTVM
Conditions: protein: recombinant; tags: N-terminal GST; dsDNA, one strand shown. The procedure, abridged:
as §1

For assay [7], the target named is T4, ETV2 (Homo sapiens, UniProt O00321 1-342).
T4 sequence: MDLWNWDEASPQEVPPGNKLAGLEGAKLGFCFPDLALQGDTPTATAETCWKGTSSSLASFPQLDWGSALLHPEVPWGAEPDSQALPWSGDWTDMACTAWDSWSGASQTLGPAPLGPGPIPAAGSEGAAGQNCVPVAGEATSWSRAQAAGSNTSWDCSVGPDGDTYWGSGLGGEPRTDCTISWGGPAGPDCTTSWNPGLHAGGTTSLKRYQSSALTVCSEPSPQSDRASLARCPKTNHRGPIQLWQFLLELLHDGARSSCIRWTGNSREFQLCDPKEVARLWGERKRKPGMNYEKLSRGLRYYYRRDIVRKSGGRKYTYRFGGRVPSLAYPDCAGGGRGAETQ
To be noted: protein: recombinant; tags: N-terminal GST; dsDNA, one strand shown. The procedure, abridged:
as §1

Assay [8] concerns the target T5, ELF3 (Homo sapiens, UniProt P78545 1-371).
T5 sequence: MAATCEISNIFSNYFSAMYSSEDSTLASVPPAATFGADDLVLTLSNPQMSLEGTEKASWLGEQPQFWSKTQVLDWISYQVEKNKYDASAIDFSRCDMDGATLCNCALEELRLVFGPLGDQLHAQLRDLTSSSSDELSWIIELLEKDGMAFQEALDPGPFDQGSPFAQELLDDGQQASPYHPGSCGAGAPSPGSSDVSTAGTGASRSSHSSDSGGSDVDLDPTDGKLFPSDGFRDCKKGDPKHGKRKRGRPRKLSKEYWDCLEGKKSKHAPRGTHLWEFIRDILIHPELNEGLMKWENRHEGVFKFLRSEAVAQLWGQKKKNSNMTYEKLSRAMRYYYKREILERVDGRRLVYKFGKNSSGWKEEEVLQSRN
Conditions: protein: recombinant; tags: N-terminal GST; dsDNA, one strand shown. A digest of the protocol: as §1

Assay [9] deals with CRX (Homo sapiens, UniProt O43186 1-299). To be noted: protein: recombinant; tags: N-terminal GST; dsDNA, one strand shown. A digest of the protocol: as §1
Assay [10] has as its target ETV1 (Homo sapiens, UniProt P50549 1-477). Conditions: protein: recombinant; tags: N-terminal GST; dsDNA, one strand shown. The procedure, abridged:
as §1

For assay [11], the target named is T6, ERF (Homo sapiens, UniProt P50548 1-548).
T6 sequence: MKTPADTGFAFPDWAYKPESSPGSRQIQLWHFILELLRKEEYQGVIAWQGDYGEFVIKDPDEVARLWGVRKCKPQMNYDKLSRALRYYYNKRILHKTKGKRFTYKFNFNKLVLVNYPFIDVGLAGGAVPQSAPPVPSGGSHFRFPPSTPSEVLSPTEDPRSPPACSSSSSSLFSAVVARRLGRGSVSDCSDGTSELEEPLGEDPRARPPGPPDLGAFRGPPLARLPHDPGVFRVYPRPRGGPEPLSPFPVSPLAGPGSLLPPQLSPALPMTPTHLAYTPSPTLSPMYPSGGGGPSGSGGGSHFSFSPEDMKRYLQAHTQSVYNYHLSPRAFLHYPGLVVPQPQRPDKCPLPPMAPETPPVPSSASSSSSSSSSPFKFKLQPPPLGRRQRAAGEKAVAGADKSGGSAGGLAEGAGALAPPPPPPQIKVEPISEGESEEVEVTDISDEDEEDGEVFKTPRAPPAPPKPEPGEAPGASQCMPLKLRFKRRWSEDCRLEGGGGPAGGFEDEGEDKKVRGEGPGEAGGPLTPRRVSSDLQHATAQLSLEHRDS
To be noted: protein: recombinant; tags: N-terminal GST; dsDNA, one strand shown. The procedure, abridged:
as §1

Assay [12] has as its target T7, ETV3L (Homo sapiens, UniProt Q6ZN32 1-361).
T7 sequence: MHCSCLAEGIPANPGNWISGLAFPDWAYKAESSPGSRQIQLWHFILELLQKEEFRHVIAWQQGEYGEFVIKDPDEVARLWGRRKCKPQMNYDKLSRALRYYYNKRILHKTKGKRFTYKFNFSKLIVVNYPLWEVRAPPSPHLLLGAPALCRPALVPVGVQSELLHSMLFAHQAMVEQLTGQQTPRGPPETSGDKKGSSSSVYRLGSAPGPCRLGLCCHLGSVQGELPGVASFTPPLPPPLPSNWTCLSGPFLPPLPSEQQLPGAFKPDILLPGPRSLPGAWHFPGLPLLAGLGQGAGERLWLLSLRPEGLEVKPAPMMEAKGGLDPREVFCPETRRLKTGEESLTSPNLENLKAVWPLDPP
To be noted: protein: recombinant; tags: N-terminal GST; dsDNA, one strand shown. The procedure, abridged:
as §1

For assay [13], the target named is T8, ETS2 (Homo sapiens, UniProt P15036 1-469).
T8 sequence: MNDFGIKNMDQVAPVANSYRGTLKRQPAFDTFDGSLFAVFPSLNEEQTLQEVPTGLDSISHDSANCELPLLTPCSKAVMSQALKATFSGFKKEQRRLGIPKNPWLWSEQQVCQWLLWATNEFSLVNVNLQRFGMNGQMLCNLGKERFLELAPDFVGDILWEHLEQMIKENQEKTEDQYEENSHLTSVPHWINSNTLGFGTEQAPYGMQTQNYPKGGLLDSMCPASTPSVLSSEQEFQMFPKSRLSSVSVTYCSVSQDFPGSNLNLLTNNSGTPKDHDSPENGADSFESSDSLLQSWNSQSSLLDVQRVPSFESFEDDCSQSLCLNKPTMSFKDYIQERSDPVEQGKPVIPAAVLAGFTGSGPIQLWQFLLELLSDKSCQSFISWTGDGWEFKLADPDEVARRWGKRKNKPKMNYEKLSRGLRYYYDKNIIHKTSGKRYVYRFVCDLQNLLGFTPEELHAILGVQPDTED
Conditions: protein: recombinant; tags: N-terminal GST; dsDNA, one strand shown. The procedure, abridged: as §1

The target of assay [14] is T9, SPDEF (Homo sapiens, UniProt O95238 1-335).
T9 sequence: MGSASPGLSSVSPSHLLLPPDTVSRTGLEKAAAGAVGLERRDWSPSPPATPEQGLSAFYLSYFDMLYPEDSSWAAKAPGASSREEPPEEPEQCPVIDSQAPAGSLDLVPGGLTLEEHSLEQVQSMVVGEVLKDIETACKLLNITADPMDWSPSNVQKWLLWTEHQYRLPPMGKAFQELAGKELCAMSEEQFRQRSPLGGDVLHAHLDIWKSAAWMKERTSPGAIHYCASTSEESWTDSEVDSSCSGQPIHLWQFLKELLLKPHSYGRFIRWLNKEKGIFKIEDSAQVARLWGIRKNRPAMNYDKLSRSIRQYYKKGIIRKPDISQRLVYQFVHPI
To be noted: protein: recombinant; tags: N-terminal GST; dsDNA, one strand shown. The procedure, abridged:
as §1

Assay [15] deals with T10, ETV7 (Homo sapiens, UniProt Q9Y603 1-341).
T10 sequence: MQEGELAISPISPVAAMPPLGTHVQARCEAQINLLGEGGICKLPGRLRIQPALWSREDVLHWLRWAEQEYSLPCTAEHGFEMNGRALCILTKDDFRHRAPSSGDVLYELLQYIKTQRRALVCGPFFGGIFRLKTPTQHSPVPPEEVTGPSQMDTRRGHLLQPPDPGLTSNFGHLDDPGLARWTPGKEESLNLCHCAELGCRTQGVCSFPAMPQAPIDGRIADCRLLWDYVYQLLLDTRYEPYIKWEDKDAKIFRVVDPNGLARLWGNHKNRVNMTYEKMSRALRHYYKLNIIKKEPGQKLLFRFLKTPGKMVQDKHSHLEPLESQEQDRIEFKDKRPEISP
Conditions: protein: recombinant; tags: N-terminal GST; dsDNA, one strand shown. A digest of the protocol:
as §1

Assay [16] deals with T11, ELF5 (Homo sapiens, UniProt Q9UKW6-2 1-255).
T11 sequence: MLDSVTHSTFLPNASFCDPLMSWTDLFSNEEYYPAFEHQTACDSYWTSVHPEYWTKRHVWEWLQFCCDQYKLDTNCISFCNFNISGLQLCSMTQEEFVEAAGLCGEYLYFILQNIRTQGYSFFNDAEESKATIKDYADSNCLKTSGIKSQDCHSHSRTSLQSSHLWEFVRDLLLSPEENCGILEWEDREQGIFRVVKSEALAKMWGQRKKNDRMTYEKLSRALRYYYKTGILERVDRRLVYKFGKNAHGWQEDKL
Conditions: protein: recombinant; tags: N-terminal GST; dsDNA, one strand shown. A digest of the protocol: as §1

Assay [17] has as its target T12, ETV3 (Homo sapiens, UniProt P41162-2 1-143).
T12 sequence: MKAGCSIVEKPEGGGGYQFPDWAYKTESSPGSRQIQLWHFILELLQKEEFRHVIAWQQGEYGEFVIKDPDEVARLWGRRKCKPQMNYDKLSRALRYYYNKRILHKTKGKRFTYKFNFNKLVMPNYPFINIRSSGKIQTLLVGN
Conditions: protein: recombinant; tags: N-terminal GST; dsDNA, one strand shown. The procedure, abridged: as §1

For assay [18], the target named is ETV6 (Homo sapiens, UniProt P41212 1-452). Conditions: protein: recombinant; tags: N-terminal GST; dsDNA, one strand shown. The procedure, abridged: as §1
Chain of ETV6 (P41212 whole entry): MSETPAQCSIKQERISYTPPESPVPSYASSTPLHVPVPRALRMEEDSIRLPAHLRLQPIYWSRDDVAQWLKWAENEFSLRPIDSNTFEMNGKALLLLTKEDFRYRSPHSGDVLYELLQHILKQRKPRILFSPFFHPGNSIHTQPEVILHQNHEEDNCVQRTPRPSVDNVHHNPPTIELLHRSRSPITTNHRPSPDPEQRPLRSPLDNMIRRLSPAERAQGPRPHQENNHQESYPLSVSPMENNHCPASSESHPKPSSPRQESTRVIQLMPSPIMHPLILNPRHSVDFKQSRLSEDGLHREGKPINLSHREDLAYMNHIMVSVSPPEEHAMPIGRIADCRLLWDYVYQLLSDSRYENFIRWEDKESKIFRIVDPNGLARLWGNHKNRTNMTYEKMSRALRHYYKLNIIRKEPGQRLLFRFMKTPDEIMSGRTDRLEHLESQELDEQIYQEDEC

Chain of ETV1 (P50549 whole entry): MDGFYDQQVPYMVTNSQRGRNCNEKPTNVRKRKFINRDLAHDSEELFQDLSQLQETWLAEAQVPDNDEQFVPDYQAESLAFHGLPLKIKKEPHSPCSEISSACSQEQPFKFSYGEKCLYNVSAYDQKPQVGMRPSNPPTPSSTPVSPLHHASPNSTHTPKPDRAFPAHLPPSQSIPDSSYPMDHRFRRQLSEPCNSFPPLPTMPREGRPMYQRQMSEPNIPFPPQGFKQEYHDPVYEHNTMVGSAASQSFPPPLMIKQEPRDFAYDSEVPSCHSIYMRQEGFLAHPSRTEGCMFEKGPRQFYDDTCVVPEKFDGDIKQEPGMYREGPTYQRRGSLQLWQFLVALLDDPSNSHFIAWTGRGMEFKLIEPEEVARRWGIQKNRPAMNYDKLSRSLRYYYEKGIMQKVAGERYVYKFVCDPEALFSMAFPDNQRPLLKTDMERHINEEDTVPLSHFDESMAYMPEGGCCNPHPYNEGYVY
Chain of CRX (O43186 whole entry): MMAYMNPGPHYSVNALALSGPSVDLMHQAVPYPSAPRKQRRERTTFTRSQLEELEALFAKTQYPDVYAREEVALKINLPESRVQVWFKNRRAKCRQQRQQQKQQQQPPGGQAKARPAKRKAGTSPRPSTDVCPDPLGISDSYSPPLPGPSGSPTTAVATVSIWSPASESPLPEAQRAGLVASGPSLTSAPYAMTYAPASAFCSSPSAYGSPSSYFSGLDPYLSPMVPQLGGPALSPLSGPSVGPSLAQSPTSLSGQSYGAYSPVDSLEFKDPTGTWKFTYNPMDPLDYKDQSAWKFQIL
Chain of ELF4 (Q99607 whole entry): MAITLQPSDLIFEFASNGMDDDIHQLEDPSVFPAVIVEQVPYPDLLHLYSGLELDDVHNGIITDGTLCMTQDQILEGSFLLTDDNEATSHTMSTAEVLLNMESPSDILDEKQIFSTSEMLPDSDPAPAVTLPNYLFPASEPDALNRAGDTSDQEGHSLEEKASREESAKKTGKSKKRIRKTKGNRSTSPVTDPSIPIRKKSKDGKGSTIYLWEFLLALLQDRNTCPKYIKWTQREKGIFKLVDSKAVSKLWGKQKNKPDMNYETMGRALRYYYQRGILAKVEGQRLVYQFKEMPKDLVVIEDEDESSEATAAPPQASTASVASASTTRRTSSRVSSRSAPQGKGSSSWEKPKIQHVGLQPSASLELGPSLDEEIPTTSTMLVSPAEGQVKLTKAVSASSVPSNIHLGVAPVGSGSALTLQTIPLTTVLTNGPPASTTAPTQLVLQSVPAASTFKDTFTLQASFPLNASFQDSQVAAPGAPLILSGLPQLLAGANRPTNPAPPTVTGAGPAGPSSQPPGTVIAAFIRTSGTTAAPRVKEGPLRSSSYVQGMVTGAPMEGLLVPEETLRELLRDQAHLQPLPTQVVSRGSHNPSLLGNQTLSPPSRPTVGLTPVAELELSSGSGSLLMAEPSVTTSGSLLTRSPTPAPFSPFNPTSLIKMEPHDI
Chain of ETV5 (P41161 whole entry): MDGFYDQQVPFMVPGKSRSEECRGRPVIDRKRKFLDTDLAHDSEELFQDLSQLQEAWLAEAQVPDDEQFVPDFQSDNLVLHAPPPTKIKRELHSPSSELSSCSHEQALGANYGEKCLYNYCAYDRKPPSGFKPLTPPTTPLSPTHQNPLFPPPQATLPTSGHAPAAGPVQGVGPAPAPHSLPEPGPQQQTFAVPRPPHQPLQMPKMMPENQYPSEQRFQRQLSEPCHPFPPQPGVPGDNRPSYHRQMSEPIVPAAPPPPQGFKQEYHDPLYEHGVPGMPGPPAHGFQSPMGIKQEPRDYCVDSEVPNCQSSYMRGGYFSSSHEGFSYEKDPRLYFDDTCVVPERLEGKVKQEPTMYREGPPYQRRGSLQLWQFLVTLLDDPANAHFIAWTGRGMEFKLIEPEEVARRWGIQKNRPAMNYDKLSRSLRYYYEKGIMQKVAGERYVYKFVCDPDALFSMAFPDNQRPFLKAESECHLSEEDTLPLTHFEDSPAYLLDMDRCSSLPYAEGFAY
Chain of HSF1 (Q00613 whole entry): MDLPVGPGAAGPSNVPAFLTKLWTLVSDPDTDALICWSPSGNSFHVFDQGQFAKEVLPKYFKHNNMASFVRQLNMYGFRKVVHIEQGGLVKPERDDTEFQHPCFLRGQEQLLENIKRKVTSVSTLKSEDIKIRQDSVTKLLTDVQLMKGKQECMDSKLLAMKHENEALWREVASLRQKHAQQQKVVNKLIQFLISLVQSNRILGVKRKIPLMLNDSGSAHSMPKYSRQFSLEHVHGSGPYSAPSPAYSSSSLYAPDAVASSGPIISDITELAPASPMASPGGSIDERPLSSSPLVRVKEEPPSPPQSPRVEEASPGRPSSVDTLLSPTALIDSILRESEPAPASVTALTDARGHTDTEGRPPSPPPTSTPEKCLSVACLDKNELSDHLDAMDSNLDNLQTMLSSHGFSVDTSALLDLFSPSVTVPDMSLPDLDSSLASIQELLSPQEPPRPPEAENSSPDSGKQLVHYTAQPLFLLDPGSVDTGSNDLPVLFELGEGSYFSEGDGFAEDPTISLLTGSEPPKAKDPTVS

On to CTTTTC, for which the binding signal in assay [1] is 1.39 fold enrichment (6-mer frequency, TF over GST control); in assay [2] it was 1.44 fold enrichment (6-mer frequency, TF over GST control); in assay [3], 1.5 fold enrichment (6-mer frequency, TF over GST control); in [4] it was 1.45 fold enrichment (6-mer frequency, TF over GST control); in assay [5], 1.43 fold enrichment (6-mer frequency, TF over GST control); in assay [6], 1.49 fold enrichment (6-mer frequency, TF over GST control). Besides, the binding signal is 1.48 fold enrichment (6-mer frequency, TF over GST control) in assay [7]; 1.48 fold enrichment (6-mer frequency, TF over GST control) in [8]; 1.25 fold enrichment (6-mer frequency, TF over GST control) in assay [9]; 1.4 fold enrichment (6-mer frequency, TF over GST control) in [10]; 1.33 fold enrichment (6-mer frequency, TF over GST control) in assay [11]; 1.48 fold enrichment (6-mer frequency, TF over GST control) in assay [12]. Further, the binding signal was 1.33 fold enrichment (6-mer frequency, TF over GST control) in [13]; 1.49 fold enrichment (6-mer frequency, TF over GST control) in assay [14]; 1.49 fold enrichment (6-mer frequency, TF over GST control) in assay [15]; 1.58 fold enrichment (6-mer frequency, TF over GST control) in assay [16]; 1.69 fold enrichment (6-mer frequency, TF over GST control) in assay [17]; 1.57 fold enrichment (6-mer frequency, TF over GST control) in assay [18].
